High-throughput results (PubChem)
Shiga toxin inh = blocks Shiga toxin action in Vero cells | Vero cells, Shiga toxin protein synthesis inhibition reporter | inhibition, % at 38.7 µM | 9.2% of 290,000 active; in the data active = inhibition mostly above about 28%, no sharp cut-off; inactive = mostly below about 43%; also: 0% is about no effect
LmPK inh = blocks Leishmania mexicana pyruvate kinase activity; Q27686; purified LmPK, Kinase-Glo ATP luminescence, 1 h; Potency, µM (highest dose often 57.5 µM), for inactives: top-dose activity change, negative = inhibition, most hits filed as inhibitors; 0.37% of 290,000 active; AID 1721; also: potency is read from the fitted curve at half-maximal effect; % is scaled to controls: 0 for no effect and ±100 for the full control effect
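Purified LmPK (0.1 nM) converted ADP (0.1 mM) to ATP with PEP (0.5 mM) in imidazole buffer pH 7.2 with KCl and MgCl2, 1 h at room temperature. ATP was read by Kinase-Glo luminescence; data normalized to uninhibited and no-enzyme controls.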
Tb PYK inh = blocks Trypanosoma brucei pyruvate kinase; Q57TT1; TbPYK enzyme, Kinase-Glo Plus ATP luminescence, 45 min; Potency, µM (doses to about 76.8 µM), for the others: at the highest dose activity, negative = inhibition, actives largely listed as inhibitors; 0.12% of 410,000 active; AID 624173; also: potency is read from the fitted curve at half-maximal effect; % is scaled to controls: 0 for no effect and ±100 for the full control effect; nearly all actives have a fitted effect of over 50% in size
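Assay buffer: 50 mM TEA pH 7.2, 100 mM KCl, 10 mM MgCl2, 0.05% BSA, 0.01% Tween-20. Pyruvate kinase from T. brucei plus substrate met compound, then ADP (130 uM final). Luminescence was read post 45 min RT.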
Giardia FBPA inh = inhibitors of Giardia lamblia fructose-1,6-bisphosphate aldolase; A8B2U2; purified Giardia FBPA; Potency, µM (series often up to 59.6 µM), inactives show at the top dose activity, negative = inhibition, actives largely listed as inhibitors; 0.71% of 290,000 active; also: potency is read from the fitted curve at half-maximal effect; % is scaled to controls: 0 for no effect and ±100 for the full control effect; nearly all actives have a fitted effect of over 55% in size
Target sequence (A8B2U2 whole entry, looked up): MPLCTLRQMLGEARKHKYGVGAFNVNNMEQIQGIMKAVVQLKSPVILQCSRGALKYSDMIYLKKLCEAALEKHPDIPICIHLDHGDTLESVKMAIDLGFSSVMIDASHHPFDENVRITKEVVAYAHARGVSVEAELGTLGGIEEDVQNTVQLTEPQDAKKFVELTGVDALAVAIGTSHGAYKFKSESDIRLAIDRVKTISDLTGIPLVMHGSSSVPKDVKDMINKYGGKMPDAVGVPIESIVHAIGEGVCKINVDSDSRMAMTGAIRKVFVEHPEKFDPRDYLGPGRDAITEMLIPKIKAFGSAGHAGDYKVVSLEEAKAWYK
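40 nM FBPA preincubated 10 min at RT with compound (up to 57.5 uM final), then substrate plus GAPDH/TPI/NAD/arsenate coupling and diaphorase/resazurin added. Fluorescence read after 20 min at RT, 525/598 nm.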
Cycloheximide cs = affects cycloheximide protein synthesis inhibition readout, counter-screen | max response, % | cell reporter, cycloheximide protein synthesis inhibition counterscreen | 12% of 300,000 active; in the data active = max response mostly above about 13%, no sharp cut-off; inactive = mostly below about 14%; also: read at 38.3 µM for the half of the compounds with a filed dose; 0% is about no effect
RE007 growth inh = less growth of the S. pombe RE007 Vpr strain; AID 651644; 0.21% of 360,000 active; Potency, µM (top dose mostly 92.2 µM), inactives show top-dose activity change, negative = less growth, most hits filed as inhibitors; S. pombe RE007 Vpr strain, BacTiter-Glo ATP luminescence, 24 h; active = well fitted falling curve with a large enough effect; inconclusive = small, poorly fitted or top-dose-only effect; inactive = no such curve, though single readings can be large or run the other way; also: potency is read from the fitted curve at half-maximal effect; % is scaled to controls: 0 for no effect and ±100 for the full control effect; nearly all actives have a fitted effect of over 50% in size
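Fission yeast strain RE007, carrying one chromosomally integrated HIV-1 vpr copy, was seeded at OD 0.01 in PMG+AL medium with 23 nL pinned compound. After 24 h at 30 °C and 99% humidity, viability was read by BacTiter-Glo luminescence.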
An asterisk follows results filed as active; ? = inconclusive; · = no result shown; [ ] = remark or other dose. This is one part of a sample in which hits are shown more often than they occur. Unless noted, calls follow the shape of the dose curve; as a rule, active = well fitted curve in the direction sought with a large enough effect; inconclusive = small, poorly fitted or top-dose-only effect, or another doubt; inactive = no such curve, though single readings can be large; an effect the other way counts as inactive or inconclusive.

SMILES	Shiga toxin inh	LmPK inh	Tb PYK inh	Giardia FBPA inh	Cycloheximide cs	RE007 growth inh
Cc1cc(Nc2ccccc2)nc(-c2ccccc2O)n1	107*	5%	0%	-7%	35*	?
CN(C)c1nc2sc3c(c2c(=O)n1C)CC(C)(C)OC3	44*	-10%	0%	-3%	11*	0%
CS(=O)(=O)Nc1cccc(-c2nccc(NCc3ccccc3)n2)c1	·	·	·	-7%	·	·
O=C(NCc1ccc(Cl)s1)c1cc(COc2c(F)cccc2F)on1	8	0%	-15%	-1%	-1	-16%
CCCS(=O)(=O)Nc1cccc(-c2cn3c(n2)SCC3)c1	-3	8%	-6%	12%	-2	1%
CC1CCCCC1NC(=O)C1CCCN(S(=O)(=O)c2ccc(-n3cnnn3)cc2)C1 (configuration not stated)	-14	-5%	10%	-9%	-4	-21%
FC(F)(F)c1cnc(-c2cnc3c(-c4ccc(Cl)cc4)cnn3c2)c(Cl)c1	14	3%	3%	1%	-2	-17%
O=C(c1ccccc1NS(=O)(=O)c1ccc(F)cc1F)N1CCCCC1	·	·	4%	·	·	-9%
CC(=O)C1=C(O)C(=O)N(c2ccc(C)cc2)C1c1ccccn1 (configuration not stated)	37*	3%	-15%	-12%	22*	-3%
CC(=O)N1CCc2cc(N=NC3=C(O)CCCC3=O)ccc21	92*	-10%	-7%	-8%	31*	7%
CC(C)Oc1ccc(N2C(=O)c3ccccc3C2=O)cc1	35	-3%	8%	4%	18*	?
O=C(Nc1ccc(C(F)(F)F)cc1)OC1CN2CCC1CC2 (configuration not stated)	55*	2%	0%	5%	32*	17%
O=C1c2ccccc2C(=O)C1c1ccc(Cl)cc1	47	-15%	2%	·	27*	-9%
COc1ccc(F)cc1C(=O)C1CCCN(Cc2ccc(Sc3nncn3C)o2)C1 (configuration not stated)	27	6%	-8%	2%	-5	10%
CCCCn1cc(S(=O)(=O)c2ccc(C)c(C)c2)c(=O)c2cc(F)c(N(CC)CC)cc21	·	·	3%	·	·	·
Cc1ccc(CNS(=O)(=O)c2cc(Br)cc3c2N(C(=O)C2CC2)CC3)cc1	·	·	0%	·	·	·
O=C(NNC(=O)c1ccccc1)C(=O)N1CCCCC1	15	-7%	-22%	1%	-2	-7%
Cc1ccc(C(=O)NCC(=O)OCc2c(F)cccc2Cl)cc1	·	·	-7%	·	·	5%
CCc1ccc(N2C(=O)CN(Cc3cccs3)C2=S)cc1	12	9%	-3%	0%	28*	37%
CC1CCN(S(=O)(=O)c2ccc3c(c2)N(CC(=O)NCCN2C(C)CCCC2C)C(=O)CS3)CC1 (configuration not stated)	-5	8%	2%	·	1	13%
Cn1c2nc3ccccc3c-2nc2ccccc21	·	·	-15%	·	·	-24%
COc1ccc(-c2cc(-c3ccccc3)nc(Cl)n2)cc1OC	26	-5%	1%	-4%	14*	7%
c1ccc2c(c1)Cn1c-2nc2ccccc21	62*	14µM*	?	-15%	32*	?
O=C(CSc1cccc[n+]1[O-])Nc1ccc2c(c1)OCCO2	25	12%	-3%	1%	16*	1%
Cc1ccnc2nc(NC(=O)c3ccco3)nn12	48*	-1%	0%	-11%	26*	-5%
SMILES	Shiga toxin inh	LmPK inh	Tb PYK inh	Giardia FBPA inh	Cycloheximide cs	RE007 growth inh
COc1ccc(OCc2cc(C(=O)N3C[C@H]4CC[C@H]3C4)no2)c(Cl)c1	88*	-6%	-8%	·	36*	8%
Cc1ccc(Cl)cc1NC(=O)NCc1ccccn1	11	4%	3%	-1%	9	5%
COc1cccc(NC(=O)CN2CCCCCC2)c1	·	-3%	0%	?	23*	7%
O=C(Nc1nccs1)c1ccc(COc2c(F)c(F)cc(F)c2F)cc1	80*	0%	-14%	2%	56*	4%
C/C=C1\COC(C(=O)NCc2cccc(OC)c2OC)(C(F)(F)F)C=C1C=C(C)C (configuration not stated)	13	·	·	-3%	-4	·
C/C(=N/NC(=O)c1ccncc1)c1c[nH]c2ccccc12	48	-8%	1%	-13%	7	-7%
CN(Cc1ccccn1)C(=O)c1cc(COc2ccc(F)cc2Cl)on1	·	·	3%	·	·	-5%
CCN(C(=O)Cn1c(=O)oc2cc(S(=O)(=O)N3CCCCC3)ccc21)c1ccccc1	·	·	-2%	·	·	·
O=C(/C=C/c1ccccc1)Nc1ccc(CN2CCOCC2)cc1	35*	-2%	-8%	5%	47*	2%
CCc1ccc(-c2[nH]nc3nc(-c4cc(OC)ccc4OC)cc(C(=O)O)c23)cc1	·	·	-5%	·	·	·
O=C(N/N=C/c1ccoc1)c1cccc(OC(F)(F)C(F)F)c1	·	·	0%	·	·	25%
Cc1ccc(C(=O)Nc2ccc(-c3nc4ccccc4s3)c(O)c2)c(C)c1	·	·	3%	·	·	·
COc1cccc(CNC(=O)Cn2c(C)c3cnn(-c4ccccc4)c(=O)c3c2C)c1	·	·	-4%	·	·	·
O=C(NCc1ccccn1)Nc1ccc(Cl)c(Cl)c1	55*	3%	4%	6%	26*	-4%
O=[N+]([O-])c1ccccc1S(=O)(=O)Nc1ccn(Cc2c(F)cccc2Cl)n1	12	-3%	0%	-28%	1	3%
Cc1ccccc1-c1cc2nc(Oc3cccc4ccccc34)n(C)c(=O)c2s1	·	·	3%	·	·	3%[18.4 µM]
CCn1c(=O)c2cc(C(=O)NCCc3cccc(C)c3)sc2c2ccccc21	·	·	0%	·	·	·
O=C(O)c1ccccc1-c1cc2ccccc2[nH]1	·	·	2%	·	·	3%
Cc1cccc(Nc2nnc(SCC(=O)Nc3cccnc3Cl)s2)c1	25	-6%	2%	0%	27*	-2%
Cc1cc(-c2n[nH]c(=S)n2/N=C/c2sccc2C)n[nH]1	-10	-14%	7.1µM*	4%	0	2%
O=C(NC1CCCC1)c1cc(-c2cccc(Cl)c2)on1	131*	-6%	-3%	6%	37*	6%
COC(=O)c1sccc1NC(=O)Nc1ccc(C(C)=O)cc1	53*	-25%	-16%	·	45*	-26%
COc1cccc(NC(=O)NCc2ccccn2)c1	30*	-8%	6%	-11%	17*	13%
Cc1ccc(C(=O)N2CCC(c3c[nH]c4ccccc34)(c3c[nH]c4ccccc34)CC2)cc1	·	·	2%	·	·	·
O=C(Cn1nnc(-c2ccccc2Cl)n1)N1CCN(S(=O)(=O)c2ccc(Cl)cc2)CC1	-3	5%	0%	1%	-3	17%
CC(=O)/C(C#N)=C1\NC(=O)C(Cc2ccccc2C)S1 (configuration not stated)	27	5%	-6%	0%	16*	-15%
